Test results reported in PubChem BioAssay (NCATS).
Inconclusive results are not listed. A call without a number means that no potency is given here. The source made the active and inactive calls. The call rests on the fitted dose curve; in most records, active means well fitted inhibition curve with a large enough effect; inconclusive means small, poorly fitted or top-dose-only effect; inactive means flat fitted curve, though single readings scatter. Where a SMILES comes first, the peptide text is derived from it. The star is where a group is joined. AMC = Cc1cc(=O)oc2cc(N*)ccc12; Cbz = O=C(OCc1ccccc1)*

Assay: P-glycoprotein substrates identified in KB-8-5-11 adenocarcinoma cell line, qHTS therapeutic library screen (AID 1346987); further: nearly all actives have a fitted effect of over 65% in size
Details: KB-8-5-11 (P-gp overexpressing) viability, CellTiter-Glo, 72 h; series mostly up to 44.5 µM
How it was run: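 KB-8-5-11: colchicine-selected sub-line of KB-3-1 over-expressing P-gp; assay medium lacked colchicine. 72 h drug exposure at 37 degree C, CellTiter-Glo.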

SMILES | Potency
c1cc(-c2cc(C3CCNCC3)[nH]n2)ccn1 | inactive
COc1cncc(C#Cc2ccccn2)c1 | inactive
Cc1cc(=O)oc2cc(NC(=O)[C@H](CCC(=O)O)NC(=O)[C@H](CC(C)C)NC(=O)[C@H](CC(C)C)NC(=O)OCc3ccccc3)ccc12 (Cbz-Leu-Leu-Glu-{AMC}) | inactive
CC(CC12CCCN1C(=O)C1CCCN1C2=O)OC(N)=O (configuration not stated) | inactive
CC(=O)OC(C)(C)/C=C/C(=O)[C@](C)(O)C1[C@H](O)C[C@@]2(C)[C@@H]3CC=C4[C@@H](C[C@H](O[C@@H]5O[C@H](CO)[C@@H](O)[C@H](O)[C@H]5O)C(=O)C4(C)C)[C@]3(C)C(=O)C[C@]12C (some centres not stated) | inactive
COc1ccc(C(=O)OC2C3C=COC(OC4OC(CO)C(O)C(O)C4O)C3C3(CO)OC23)cc1OC (configuration not stated) | inactive
O=C(/C=C/c1ccc(O)c(O)c1)O[C@H]1[C@H](OC2CCCCC2O)O[C@H](CO)[C@@H](O)[C@@H]1O (some centres not stated) | inactive
